Results on 19 compounds are retold here after PubChem BioAssay (EPA / NIEHS).

Experiment [1] can be described thus: CCTE_Mundy_HCI_hNP1_Pro_ResponderAvgInten: CCTE's Proliferation Assay in human neuroprogenitor cells, Mundy Lab (AID 2284224; active means hit-call score of the fitted dose curve at least 0.9, where 1 is the maximum;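 further: human neural progenitor cells hNP1 derived from WA09 embryonic stem cells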). In a few lines:
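Human neuroprogenitors (hNP1, WA09 lineage) receive test chemical after 40 to 44 hours of attachment. A four-hour BrdU pulse begins twenty hours later, followed by fixation and high content imaging; signal is referenced to DMSO controls.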

Experiment [2] in a line: BSK_BT_PBMCCytotoxicity: PBMC Cytotoxicity Assessment in the BioMAP Diversity Plus: BT Assay (AID 2284225).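 Further: PBMC viability measured by Alamar Blue dye reduction fluorescence.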 Conditions: primary human B cells with PBMC. In a few lines: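 75,000 cells/well; cpd 1 h → SEB + TSST-1 (20 ng/mL final each) → 90 h → Alamar Blue 6 h → fluor. 546/580 nm. DMSO = neg. control/baseline.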
Read-out in experiment [3]: Secreted IgG (sIgG), gene 3500
The experiment can be described thus: BSK_BT_sIgG: BioMAP Diversity Plus: BT Assay for Secreted IgG (sIgG) Biomarker Activity (AID 2284226). Conditions: primary human B cells with PBMC. Summed up:
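Secreted IgG from a human primary B cell–PBMC co-culture was measured by ELISA 24 hours after dosing, with DMSO defining baseline activity.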

The nature of experiment [4]: BSK_BT_Bcell_Proliferation: Viability Assessment in the BioMAP Diversity Plus: BT Assay for B cell Proliferation (AID 2284227). Conditions: primary human B cells with PBMC. Summed up: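 Human B cell/PBMC co-culture; test chemical added; 72 h; TCA fix (10%), 0.1% SRB stain, A560 for total protein as a proliferation read-out; positive-direction fit vs DMSO baseline.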

Read-out in experiment [5]: Interleukin 6 (IL6), IL6 (gene 3569)
Briefly: BSK_BT_xIL6: BioMAP Diversity Plus: BT Assay for Interleukin 6 (IL6) Biomarker Activity (AID 2284228). Conditions: primary human B cells with PBMC. In a few lines:
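Chemical added to human B cell/PBMC co-culture → 24 h → supernatant IL-6 by Luminex xMAP → fit vs DMSO baseline, upward direction.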

Read-out in experiment [6]: Interleukin 17A (IL17A), IL17A (gene 3605)
Briefly: BSK_BT_xIL17A: BioMAP Diversity Plus: BT Assay for Interleukin 17A (IL17A) Biomarker Activity (AID 2284229). Conditions: primary human B cells with PBMC. Summed up:
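Chemicals were added to a human B cell and PBMC co-culture. After 24 h, secreted IL-17A was measured with Luminex xMAP. Curves were fitted in the positive direction, with DMSO wells as baseline.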

Read-out in experiment [7]: Tumor necrosis factor (Homo sapiens) (UniProt P01375)
Briefly: BSK_BT_xTNFa: BioMAP Diversity Plus: BT Assay for Tumor necrosis factor alpha (TNF-alpha) Biomarker Activity (AID 2284230). Conditions: primary human B cells with PBMC. In a few lines: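 Read-out: Luminex xMAP quantitation of secreted TNF-alpha from a B cell/PBMC co-culture 24 h after compound addition. Signal analysed relative to DMSO vehicle, positive fitting direction.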

Read-out in experiment [8]: Vascular cell adhesion molecule 1 (VCAM1), VCAM1 (gene 7412)
Briefly: BSK_MyoF_VCAM1: BioMAP Diversity Plus: MyoF Assay for Vascular cell adhesion molecule 1 (VCAM1) Biomarker Activity (AID 2284231). Conditions: primary human lung fibroblasts. In a few lines: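 Steps: fibroblasts from human lung exposed to compound; biomarker quantified by ELISA at 24 h; values analysed for upward change over the DMSO baseline.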

Several values for one entry are separate records, joined by “and”; a condition that tells them apart may be missing. Identical values can stand only once. Results filed as inconclusive are left out. Activity calls are given as the source filed them. How the source made its calls, unless noted: active means hit-call score of the fitted dose curve at least 0.9, where 1 is the maximum; inactive means score below 0.9.

Sequence of Tumor necrosis factor (Homo sapiens) (P01375 whole entry, looked up): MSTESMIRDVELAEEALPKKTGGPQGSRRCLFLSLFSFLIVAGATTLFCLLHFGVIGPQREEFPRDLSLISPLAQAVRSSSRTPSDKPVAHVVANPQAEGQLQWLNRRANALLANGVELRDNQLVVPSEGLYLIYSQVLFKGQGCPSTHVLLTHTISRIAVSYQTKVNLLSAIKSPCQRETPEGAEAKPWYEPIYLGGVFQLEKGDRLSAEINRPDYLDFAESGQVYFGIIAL

For the compound `O=C(O)C(F)(F)C(F)(F)C(F)(F)F`, the call in experiment [1], in experiment [2], in experiment [3], in experiment [4], in experiment [5] and in experiment [6] was inactive. Moreover, the result in experiment [7] and in experiment [8] was inactive.
On to `CCCCCCCCC(F)(F)C(F)(F)C(F)(F)C(F)(F)C(F)(F)C(F)(F)F`, for which the outcome in experiment [2], in experiment [3], in experiment [4], in experiment [5], in experiment [6] and in experiment [7] was inactive. For the same compound, the outcome in experiment [8] was inactive.
For `O=C(O)C(F)(F)C(F)(F)OC(F)(F)F`, the result in experiment [1], in experiment [2], in experiment [3], in experiment [4], in experiment [5] and in experiment [6] was inactive. Moreover, the outcome in experiment [7] and in experiment [8] was inactive.
As to `OCC(F)(F)C(F)(F)C(F)(F)C(F)F`, the result in experiment [2], in experiment [3], in experiment [4], in experiment [5], in experiment [6] and in experiment [7] was inactive. For the same compound, the outcome in experiment [8] was inactive.
For the compound `C=CC/C=C/C/C=C/C/C=C/C`, the result in experiment [2], in experiment [3], in experiment [4], in experiment [5], in experiment [6] and in experiment [7] was inactive. In addition, the outcome in experiment [8] was inactive.
Take `O=C(CC(=O)C(F)(F)C(F)(F)F)C(F)(F)F`: the result in experiment [2], in experiment [3], in experiment [4], in experiment [5], in experiment [6] and in experiment [7] was inactive. Moreover, the outcome in experiment [8] was inactive.
As to `NC(=O)C(F)(F)C(F)(F)C(F)(F)C(F)(F)F`, the outcome in experiment [2], in experiment [3], in experiment [4], in experiment [5], in experiment [6] and in experiment [7] was inactive. For the same compound, the result in experiment [8] was inactive.
For `O=C(Cl)C(F)(F)C(F)(F)C(F)(F)C(F)(F)C(F)(F)C(F)(F)C(F)(F)C(F)(F)F`, the result in experiment [2], in experiment [3], in experiment [4], in experiment [5], in experiment [6] and in experiment [7] was inactive. Besides, in experiment [8], the AC50 is 27.2 µM (active) and 45.4 µM (active) and 44.1 µM (active).
`C=CC(F)(F)C(F)(F)C(F)(F)C(F)(F)C(F)(F)C(F)(F)C(F)(F)C(F)(F)F`: the outcome in experiment [2], in experiment [3], in experiment [4], in experiment [5], in experiment [6] and in experiment [7] was inactive. Besides, the outcome in experiment [8] was inactive.
Regarding `CCCCOCCOCCOC(=O)CCCCC(=O)OCCOCCOCCCC`, the result in experiment [2], in experiment [3], in experiment [4], in experiment [5], in experiment [6] and in experiment [7] was inactive. The outcome in experiment [8] was inactive.
As to `O=C(O)C(F)(F)C(F)(F)F`, the outcome in experiment [2], in experiment [3], in experiment [4], in experiment [5], in experiment [6] and in experiment [7] was inactive. In addition, the outcome in experiment [8] was inactive.
Regarding `CCCCCCCCCCCCCCCC[N+](C)(C)Cc1ccccc1`, the concentration at half-maximal activity (AC50) in experiment [2] is 5.2 µM (active); in experiment [3] it was 0.274 µM (active); in experiment [4], 2.44 µM (active); in experiment [5] it was 9.92 µM (active); in experiment [6] it was 2.84 µM (active); in experiment [7], 5.5 µM (active). In experiment [8], the AC50 was 2.1 µM (active).
On to `CS(C)(=O)=O`, for which the outcome in experiment [2], in experiment [3], in experiment [4], in experiment [5], in experiment [6] and in experiment [7] was inactive. Besides, the outcome in experiment [8] was inactive.
Turning to `O=S(=O)(OCCOC(F)(F)F)C(F)(F)F`, the result in experiment [2], in experiment [3], in experiment [4], in experiment [5], in experiment [6] and in experiment [7] was inactive. Further, the result in experiment [8] was inactive.
As for `CC(=O)Nc1ccc(N=Nc2cc(C)ccc2O)cc1`, the outcome in experiment [2], in experiment [4], in experiment [6] and in experiment [7] was inactive. For the same compound, the AC50 in experiment [3] is 9.61 µM (active); in experiment [5], 0.016 µM (active); in experiment [8] it was 20 µM (active).
Turning to `CCO[Si](CCC(F)(F)C(F)(F)C(F)(F)C(F)(F)C(F)(F)C(F)(F)F)(OCC)OCC`, the result in experiment [2], in experiment [3], in experiment [4], in experiment [5], in experiment [6] and in experiment [7] was inactive. In experiment [8], the outcome was inactive.
As for `O=C(O)C(F)(F)C(F)(F)C(F)F`, the result in experiment [2], in experiment [3], in experiment [4], in experiment [5], in experiment [6] and in experiment [7] was inactive. Further, the outcome in experiment [8] was inactive.
In the case of `O=C(O)C(F)(OC(F)(F)C(F)(OC(F)(F)C(F)(F)C(F)(F)F)C(F)(F)F)C(F)(F)F` (stereo not given), the outcome in experiment [2], in experiment [3], in experiment [4], in experiment [5], in experiment [6] and in experiment [7] was inactive. In experiment [8], the result was inactive.
For the compound `FC(F)(F)C(F)(F)C(F)(F)C(F)(F)C(F)(F)C(F)(F)C(F)(F)I`, the result in experiment [2], in experiment [3], in experiment [4], in experiment [5], in experiment [6] and in experiment [7] was inactive. For the same compound, the AC50 in experiment [8] was 4.15 µM (active) and 4.24 µM (active).
